# Experimental data from PubChem BioAssay (NCI).
# The panel holds about 83,000 compounds, 20% with a hit somewhere; the sample as a whole holds those more often.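 In brief: 96-well plates, 48 h treatment, single concentration, percent growth endpoint.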 Values without a mark were called inactive. Active and inactive are the calls of the source. The calls were made as follows: active = growth percent below 10; inactive = the rest.
# Columns and labels:
# Assay in all cases: NCI-60 one-dose screen, 48 h (100 = growth as untreated, 0 = no growth, -100 = all killed)
# Settings in all cases: 10 µM unless noted
# [1] = tested on: DU-145 prostate
# [2] = tested on: K-562 leukemia
# [3] = tested on: MALME-3M melanoma
# [4] = tested on: MDA-MB-231 breast
# [5] = tested on: RXF 393 renal
# [6] = tested on: SF-268 CNS
# [7] = tested on: SF-295 CNS
# [8] = tested on: SF-539 CNS
# [9] = tested on: UACC-257 melanoma
# [10] = tested on: M14 melanoma
SMILES,growth [1],growth [2],growth [3],growth [4],growth [5],growth [6],growth [7],growth [8],growth [9],growth [10]
CCCCCc1ccnc(CC(=O)c2ccc(OC)cc2)c1,105%,68.1%,90.3%,98%,106%,98.7%,97.4%,97.2%,90.9%,99.2%
CCCCCSc1ccc2nc(NC(=O)OCCC)sc2c1,43.2%,19%,62.5%,43.3%,28.8%,55.2%,19.9%,-24.7% (active),63.1%,23.1%
N#Cc1c2ncccc2c2nnc3cc(Cl)c(Cl)cc3n12,89.2%,91%,79.6%,67%,116%,90.6%,105%,97.1%,95.3%,100%
C/C(=N\Nc1ccc(Cl)cn1)c1ccccn1,18.2%,5.63% (active),2.78% (active),31%,19.4%,11.9%,-1.75% (active),-14% (active),-11.4% (active),2.33% (active)
Cc1nnc(/N=C2\NC(=O)/C(=C/C=C/c3ccccc3)S2)s1,57.5%,36%,54.1%,71.4%,69.2%,51.9%,32.5%,64.9%,75.3%,49.8%
C=CCSc1nnc(COc2ccc3c(C)c(Cc4ccccc4)c(=O)oc3c2C)o1,106%,96.2%,108%,104%,114%,101%,99.9%,101%,102%,102%
S=C(N/N=C/c1cc(Cl)cc(Cl)c1)NC12CC3CC(CC(C3)C1)C2,77.4%,79.5%,54.6%,52.6%,67.2%,64.6%,35.1%,68.9%,83%,89%
CCCCCCN(CCCCCC)CCC(=O)Nc1ccc(S(=O)(=O)c2ccc(NC(=O)CCN(CCCCCC)CCCCCC)cc2)cc1,95.4%,7.37% (active),96%,61%,83.3%,80.1%,100%,94.7%,99.8%,88.9%
CC(=O)N1CCN(CCNC(=O)n2cc(-c3ccncc3)c(-c3ccc(O)c(Cl)c3)n2)CC1,105%,91.8%,90.6%,107%,120%,107%,130%,101%,103%,70.2%
COc1cccc(-c2cc(-c3cc4ccccc4oc3=O)nc(N)n2)c1,112%,99%,121%,90.4%,108%,101%,125%,132%,108%,100%
Clc1ccc(N/N=C/c2ccccn2)nc1,19.2%,10.8%,1.36% (active),34.5%,16.2%,6.56% (active),1.61% (active),1.62% (active),1.06% (active),-25.7% (active)
Oc1ccccc1\C=N/N=C/C=C/c1ccccc1,105%,82.9%,102%,67.1%,117%,88.9%,98.4%,104%,107%,95.8%
O=C(N/N=C/c1cc(Cl)ccc1O)C(=O)N/N=C/c1cc(Cl)ccc1O,71.1%,51.9%,80.1%,76.5%,80.3%,56.5%,52.2%,57.3%,69.6%,78.6%
CC(=O)c1ccc2c(c1)c1ccccc1n2C,104%,86.7%,105%,102%,94.7%,101%,85.8%,108%,104%,106%
O=C1Nc2c(c(=O)n(-c3ccccc3)c3ccccc23)C(c2ccc(Cl)cc2)N1 (stereo not given),86.7%,93.7%,121%,89.1%,103%,70.9%,65.3%,77%,118%,95.2%
CC[N+](C)(C)N,118%,103%,112%,106%,94.3%,110%,104%,109%,110%,107%
C/C=C(/C)C(=O)OC1C=C(CO)C(=O)C(OC(=O)C2(C)OC2C)C1C(C)C (stereo not given),6.72% (active),1.51% (active),-77.4% (active),1.48% (active),-74.3% (active),13.3%,-20.5% (active),-65.6% (active),-9.59% (active),-49.2% (active)
CCOC(=O)CCCCCCCCC(=O)OCC,108%,101%,94.4%,111%,112%,97.3%,103%,112%,101%,114%
CC(C)(C)c1ccc(OCCOC(=O)CBr)cc1,109%,82.8%,107%,88%,78.5%,96.3%,116%,100%,106%,95.8%
O=C1/C(=C/c2ccc(Cl)cc2)CCC/C1=C\c1ccc(Cl)cc1,91.7%,67.9%,90.5%,95.6%,56.4%,84.1%,94.5%,88.1%,81.5%,69.7%
CCCCCCC(=O)C(C)C,106%,94.9%,89.2%,111%,101%,105%,101%,104%,92.8%,97.2%
CC(=O)Nc1nc(C)c(C(=O)NN)s1,105%,67.3%,120%,99%,104%,95.2%,133%,91.3%,108%,113%
CC(=O)/C(=C\c1c(-c2ccccc2)[nH]c2ccccc12)S(=O)(=O)c1ccccc1,-18.7% (active),-53.4% (active),62.6%,4.14% (active),-28.2% (active),7.87% (active),-41.4% (active),-38.1% (active),-6.16% (active),5% (active)
CCOC(=O)NC1=NCC(C)(C)S1,107%,88.4%,103%,101%,111%,97.8%,98.7%,110%,103%,103%
CC1(C)C(O)NC(Cl)=C(C#N)C1(C#N)C#N (stereo not given),110%,94.4%,136%,111%,7.52% (active),123%,174%,95.9%,109%,110%
CCCC(C)c1cc(Cc2cc(Cl)cc(Cl)c2O)c(O)c(Cc2cc(Cl)cc(Cl)c2O)c1 (stereo not given),26.8%,7.77% (active),-22.2% (active),-13.4% (active),-10% (active),16.3%,-38.6% (active),-3.24% (active),-3.64% (active),7.97% (active)
CCCCCCNc1nc(N2CCOCC2)c2[nH]c(NCCCCCC)nc2n1,-88.1% (active),-52.4% (active),-62.2% (active),-94.4% (active),-84.9% (active),-92.8% (active),-61.8% (active),-94.4% (active),-95.4% (active),-98% (active)
